Measured values reported in PubChem BioAssay (NCATS).
Several values for one entry are separate records, joined by “and”; a condition that tells them apart may be missing. Equal entries are not always repeated. Inconclusive results are not listed. Activity calls are given as the source filed them. Unless noted, calls follow the shape of the dose curve; as a rule, active = well fitted curve in the direction sought with a large enough effect; inconclusive = small, poorly fitted or top-dose-only effect, or another doubt; inactive = no such curve, though single readings can be large; an effect the other way counts as inactive or inconclusive.

Assays:
[1] = biological target: Arylsulfatase A (Homo sapiens) (UniProt P15289); experiment: qHTS screen for enhancers of Arylsulfatase A (ASA1): LOPAC Validation Assay (AID 720538); conditions: outcome: dose series up to 57.5 µM
Method in brief: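 MLD patient fibroblasts (SV40, ASA-I179S), 1536-well; adhere 6 hrs; cpd 48h, 37 degree C, 5% CO2; pNCS 0.5mM final in lysis buffer, 14h RT; stop 1N NaOH final; fluor. Ex525/Em598.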

[2] = qHTS for compounds that reverse cellular toxicity of Amyloid beta (A-beta) peptide in yeast: LOPAC Validation Assay (AID 720559);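 also: plate controls were DMSO for no effect and equimolar ferric chloride plus clioquinol rescue for full effect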
Method in brief: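 Medium dispensed, compounds pinned, A-beta yeast suspension added; plates held at 30 C for 48 hr; absorbance measured at 600 nm to gauge growth; values scaled between DMSO and FeCl3/clioquinol (equimolar) controls.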

[3] = qHTS for Activators of Parkin Expression: LOPAC Validation Assay (NLuc Reporter) (AID 720572)
Method in brief: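 Neuronal line stably carrying a FLuc/NLuc coincidence reporter under the Parkin promoter, seeded 24 h, then dosed in 7-point series for 24 h at 37 C. NLuc luminescence read after FLuc; normalized to DMSO and positive control (100%).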

[4] = qHTS for Activators of Parkin Expression: LOPAC Validation Assay (FLuc Reporter) (AID 720573)
Method in brief: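 Cells seeded, 24 h; compounds pinned, 7-pt dose response; 24 h at 37 C/5% CO2; volume reduced; FLuc reagent 10 min RT; luminescence read. Normalization: DMSO = 0, positive control = 100%.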

[5] = biological target: T1, Hexokinase-4 (Homo sapiens) + Glucokinase regulatory protein (Homo sapiens) (UniProt P35557+Q14397); experiment: qHTS assay for inhibitors of recombinant human GCK-GKRP interaction: Diaphorase-coupled assay (AID 743205)
Method in brief: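 25 mM Hepes pH 7.6, 5 mM glucose, 0.4 mM ATP, 4 U/ml G6PDH; 10 nM each GST-GCK/FLAG-GKRP. Kinetic fluorescence read, 1/min × 30 min. Normalized: DMSO ± enzyme = max/min.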

[6] = biological target: T1, Hexokinase-4 (Homo sapiens) + Glucokinase regulatory protein (Homo sapiens); experiment: qHTS assay for inhibitors of recombinant human GCK-GKRP interaction: ADP-Glo assay (AID 743206);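 also: plate controls were DMSO plus enzyme for no effect and no enzyme for full effect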
Method in brief: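 GST-GCK and FLAG-GKRP (15 nM each in the dispensed mix, with 2 uM S6P) react with 0.4 mM ATP and 5 mM glucose (final) in Hepes pH 7.6 for 60 min at room temperature. ADP is measured by ADP-Glo luminescence.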

[7] = qHTS assay for small molecule agonists of the antioxidant response element (ARE) signaling pathway measured by Nrf2-dependant transcriptional activity (AID 720636; active = well fitted curve in the direction sought with a large enough effect in the repeat runs; an effect the other way counts as inactive or inconclusive; also: % of control where 0% means no effect)
Method in brief: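 ARE-luc HepG2 cells carrying an Nrf2-responsive luciferase reporter were plated in medium with 1% dialyzed FBS, left 6 hr at 37 C to attach, then exposed to compound for 16 hr. Luciferase luminescence was read after ONE-Glo addition.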

[8] = qHTS assay for small molecule antagonists of the retinoid-related orphan receptor gamma (ROR-gamma) signaling pathway - cell viability counter screen (AID 720652; active = well fitted curve in the direction sought with a large enough effect in the repeat runs; an effect the other way counts as inactive or inconclusive;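 also: series mostly up to about 92 µM; compound exposure lasted 16 hr before ATP read; % is scaled to controls: 0 for no effect and ±100 for the full control effect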)
Method in brief: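 Luminescence from CellTiter-Glo after 30 min at room temperature reported cellular ATP as the cytotoxicity measure. Cells were the CHO reporter line with doxycycline-induced ROR-gamma expression, exposed to compound for 16 hr at 37 C.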

[9] = qHTS assay for small molecule agonists of the antioxidant response element (ARE) signaling pathway measured by Nrf2-dependant transcriptional activity - cell viability counter screen (AID 720653; active = well fitted curve in the direction sought with a large enough effect in the repeat runs; an effect the other way counts as inactive or inconclusive; also: % is scaled to controls: 0 for no effect and ±100 for the full control effect); conditions: ARE-bla HepG2 viability, CellTiter-Glo ATP luminescence, 16 h; active compounds read low
Method in brief: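 ARE-bla HepG2 cells (2,000/well) rested 5 hrs at 37C/5% CO2, then exposed to compounds in DMSO for 16 hrs. Viability was read in the same wells as intracellular ATP by luminescence, 30 min at room temperature after reagent addition.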

T1 sequence (P35557 whole entry, looked up): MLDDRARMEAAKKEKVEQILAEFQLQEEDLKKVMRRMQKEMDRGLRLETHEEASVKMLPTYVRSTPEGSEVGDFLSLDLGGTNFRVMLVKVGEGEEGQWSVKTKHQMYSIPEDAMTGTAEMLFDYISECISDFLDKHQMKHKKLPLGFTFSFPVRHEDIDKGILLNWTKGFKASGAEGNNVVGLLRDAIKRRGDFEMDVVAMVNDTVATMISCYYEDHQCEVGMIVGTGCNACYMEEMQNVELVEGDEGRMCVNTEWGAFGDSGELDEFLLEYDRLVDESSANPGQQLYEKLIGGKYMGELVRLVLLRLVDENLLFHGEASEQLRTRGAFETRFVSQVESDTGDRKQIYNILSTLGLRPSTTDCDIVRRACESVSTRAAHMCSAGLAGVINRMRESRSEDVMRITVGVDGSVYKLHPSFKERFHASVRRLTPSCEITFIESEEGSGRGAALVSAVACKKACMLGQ
T1 sequence (Q14397 whole entry, looked up): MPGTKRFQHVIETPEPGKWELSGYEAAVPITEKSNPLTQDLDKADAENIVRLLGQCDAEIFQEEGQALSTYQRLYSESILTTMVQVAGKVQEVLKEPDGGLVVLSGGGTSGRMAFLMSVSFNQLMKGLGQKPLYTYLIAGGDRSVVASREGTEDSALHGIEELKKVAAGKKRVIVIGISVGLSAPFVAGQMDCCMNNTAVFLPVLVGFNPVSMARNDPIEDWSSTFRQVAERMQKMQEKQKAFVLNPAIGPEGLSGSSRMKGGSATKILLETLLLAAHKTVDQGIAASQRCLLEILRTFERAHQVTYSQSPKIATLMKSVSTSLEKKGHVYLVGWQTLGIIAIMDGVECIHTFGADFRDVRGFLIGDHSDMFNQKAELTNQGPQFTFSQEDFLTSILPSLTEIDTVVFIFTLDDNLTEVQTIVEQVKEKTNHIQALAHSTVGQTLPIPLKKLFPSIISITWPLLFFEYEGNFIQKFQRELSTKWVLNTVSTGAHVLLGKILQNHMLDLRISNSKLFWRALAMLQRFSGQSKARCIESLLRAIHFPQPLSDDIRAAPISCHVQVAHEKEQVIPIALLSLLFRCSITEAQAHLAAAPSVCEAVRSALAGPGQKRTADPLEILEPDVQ
Arylsulfatase A (Homo sapiens), sequence (P15289 whole entry, looked up): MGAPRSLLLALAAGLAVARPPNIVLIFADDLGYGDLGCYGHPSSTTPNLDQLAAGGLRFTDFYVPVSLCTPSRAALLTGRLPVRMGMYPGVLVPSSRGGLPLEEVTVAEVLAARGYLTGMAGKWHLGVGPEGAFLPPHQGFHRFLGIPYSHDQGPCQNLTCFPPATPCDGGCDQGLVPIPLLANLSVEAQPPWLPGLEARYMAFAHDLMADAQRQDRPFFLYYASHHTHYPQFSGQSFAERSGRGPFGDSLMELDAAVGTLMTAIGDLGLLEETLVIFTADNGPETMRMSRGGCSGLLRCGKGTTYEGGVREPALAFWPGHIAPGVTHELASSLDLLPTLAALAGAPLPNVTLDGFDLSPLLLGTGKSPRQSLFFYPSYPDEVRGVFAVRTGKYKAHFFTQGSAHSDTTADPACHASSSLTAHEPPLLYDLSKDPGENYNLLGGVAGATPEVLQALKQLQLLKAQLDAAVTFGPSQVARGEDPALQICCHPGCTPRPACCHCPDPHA

O=c1n(CCCN2CCN(c3cccc(Cl)c3)CC2)nc2ccccn12
inactive: outcome [1] | outcome [2] | Potency [3] | outcome [4] | outcome [5] | outcome [6]

Cn1cnc([N+](=O)[O-])c1Sc1ncnc2nc[nH]c12
inactive: outcome [2] | Potency [3] | outcome [4] | outcome [7] | outcome [8] | outcome [5] | outcome [6]

CC(C[N+](C)(C)C)OC(N)=O (configuration not stated)
inactive: outcome [1] | outcome [2] | Potency [3] | outcome [4] | outcome [5] | outcome [6]

Cc1cn[nH]c1
inactive: outcome [1] | outcome [2] | Potency [3] | outcome [4] | outcome [5] | outcome [6]

N=c1nc(N2CCCCC2)cc(N)n1O
inactive: outcome [1] | outcome [2] | Potency [3] | outcome [4] | outcome [5] | outcome [6]

O=C1CCC(N2C(=O)c3ccccc3C2=O)C(=O)N1 (configuration not stated)
inactive: outcome [1] inactive; inhibitor; fitted 0.0301 uM | outcome [2] | Potency [3] | outcome [4] | outcome [7] | max response [9] 1.28% | outcome [5] | outcome [6]

NC(=O)c1cnccn1
inactive: outcome [1] | outcome [2] | Potency [3] | outcome [4] | outcome [7] | outcome [8] | max response [9] 6.82% and 7.56% | outcome [5] | outcome [6]

NC[C@H](O)c1ccc(O)c(O)c1
inactive: outcome [1] | outcome [7] | max response [9] -7.71% | outcome [5] | outcome [6]

CNC[C@H](O)c1cccc(O)c1
inactive: outcome [1] | outcome [2] | Potency [3] | outcome [4] | outcome [7] | max response [9] -6.42% | outcome [5] | outcome [6]

Nc1ccc(S(=O)(=O)Nc2ccnn2-c2ccccc2)cc1
inactive: outcome [1] | outcome [2] | Potency [3] | outcome [4] | outcome [5] | outcome [6]
